Test results: PubChem BioAssay (EPA / NIEHS)
Some structures have more than one record in an assay (separate samples or runs), and their calls can disagree. The source made the active and inactive calls. Rule for the calls: active = hit-call score of the fitted dose curve at least 0.9, where 1 is the maximum; inactive = score below 0.9.

assay: CCTE_Padilla_ZF_144hpf_TERATOSCORE: (Legacy) CCTE's 144 Hour Post-fertilization zebrafish Assay Teratoscore, Padilla Lab (AID 2283679);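 for AC50: zebrafish embryos with chorions exposed by immersion from 6-8 hpf to 5 dpf with daily renewal; teratogenicity score from eye scoring of death hatching and malformations at 144 hpf; higher score means more developmental defects relative to DMSO baseline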
Summary of the method: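 Larvae scored by eye at 144 hpf for death, hatching and malformations after a day in clean Hanks'. Before that, daily-renewed exposure at 80 uM (0.4% DMSO, 26C) from roughly 6-8 hpf through 5 dpf, 4 embryos per chemical.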

Question: With CC(C)(O)C(=O)Nc1ccc([N+](=O)[O-])c(C(F)(F)F)c1 as the compound, how does the AC50 read?
Answer: Its AC50 is 31.4 µM (active).

Question: With CCC(C)c1cc([N+](=O)[O-])cc([N+](=O)[O-])c1O (centres undefined) as the compound, how does the AC50 read?
Answer: The AC50 was 0.167 µM (active).

Question: With Oc1ccc(C(c2ccc(O)cc2)(C(F)(F)F)C(F)(F)F)cc1 as the compound, how does the AC50 read?
Answer: Its AC50 is 18.1 µM (active).

Question: For C1CC2OC2CC1C1CO1 (centres undefined), which AC50 is on record?
Answer: Its AC50 is 77.8 µM (active).

Question: With C[C@]12CCC(=O)C=C1CC[C@@H]1[C@@H]2CC[C@@]2(C)[C@H]1CC[C@]2(C)O as the compound, how does the AC50 read?
Answer: The AC50 was 24.4 µM (active).

Question: For c1cc2ccc3cccc4ccc(c1)c2c34, which AC50 is on record?
Answer: Its AC50 is 13.5 µM (active).

Question: With CCOC(=O)C(O)(c1ccc(Cl)cc1)c1ccc(Cl)cc1 as the compound, how does the AC50 read?
Answer: Its AC50 is 1.71 µM (active).

Question: With CCCCCCCCCC[N+](C)(C)CCCCCCCCCC as the compound, how does the AC50 read?
Answer: Its AC50 is 4.53 µM (active).

Question: For O=S(=O)(O)C(F)(F)C(F)(F)C(F)(F)C(F)(F)C(F)(F)C(F)(F)F, which AC50 is on record?
Answer: The AC50 was 123 µM (active).

Question: Which AC50 does the source give for CCOP(=S)(OCC)SCSC(C)(C)C here?
Answer: The AC50 was 56.3 µM (active).

Question: Which AC50 does the source give for CC1=C2C[C@H]3[C@@H](CC=C4C[C@@H](O)CC[C@@]43C)[C@@H]2CC[C@]12O[C@@H]1C[C@H](C)CN[C@H]1[C@H]2C here?
Answer: The AC50 was 0.115 µM (active).

Question: Which AC50 does the source give for CC(C)(c1ccccc1)c1ccc(O)cc1 here?
Answer: The AC50 was 4.83 µM (active).

Question: With ClC1=C(Cl)[C@]2(Cl)[C@@H]3[C@@H]4C[C@@H]([C@H]5O[C@@H]45)[C@@H]3[C@@]1(Cl)C2(Cl)Cl as the compound, how does the AC50 read?
Answer: The AC50 was 0.345 µM (active).

Question: Which results are given for c1ccc(-c2ccccc2)cc1?
Answer: AC50: 4.5 µM (active); outcome: inactive

Question: With COc1ccc(O)c(C(C)(C)C)c1 as the compound, how does the AC50 read?
Answer: Its AC50 is 57.8 µM (active).

Question: Which AC50 does the source give for ClC1=C(Cl)[C@]2(Cl)[C@@H]3[C@@H](Cl)[C@H]4O[C@H]4[C@@H]3C1(Cl)C2(Cl)Cl here?
Answer: The AC50 was 0.547 µM (active).

Question: Which AC50 does the source give for Cc1cc2c3c(c1)C(c1ccccc1)=N[C@@H](NC(=O)c1ccncc1)C(=O)N3CC2 here?
Answer: Its AC50 is 54.4 µM (active).

Question: Which AC50 does the source give for Nc1ccc(-c2ccc(N)cc2)cc1 here?
Answer: Its AC50 is 33 µM (active).

Question: For Clc1ccc(C(c2ccccc2Cl)C(Cl)(Cl)Cl)cc1 (centres undefined), which AC50 is on record?
Answer: The AC50 was 16.1 µM (active).

Question: Which outcome does the source give for CCCCCCCCOC(=O)c1ccccc1C(=O)OCCCCCCCC here?
Answer: The outcome was “inactive”.

Question: With O=C(O)C(F)(F)C(F)(F)C(F)(F)C(F)(F)C(F)(F)C(F)(F)C(F)(F)C(F)(F)C(F)(F)F as the compound, how does the AC50 read?
Answer: The AC50 was 60.2 µM (active).

Question: Which AC50 does the source give for O=C(O)C(F)(F)C(F)(F)C(F)(F)C(F)(F)C(F)(F)C(F)(F)C(F)(F)C(F)(F)F here?
Answer: Its AC50 is 53.7 µM (active).

Question: For COS(=O)(=O)OC, which outcome is on record?
Answer: The outcome was “inactive”.
